Experiments:
Format in all cases: functional
Plasmodium falciparum [1] = experiment: GSK_TCMDC: Inhibition of Plasmodium falciparum 3D7 in whole red blood cells, using parasite LDH activity as an index of growth. Test compounds present at 2uM
Plasmodium falciparum [2] = experiment: GSK_TCMDC: Inhibition of Plasmodium falciparum Dd2 in whole red blood cells, using parasite LDH activity as an index of growth. Test compounds present at 2uM
HepG2 = experiment: GSK_TCMDC: Percent inhibition of human HepG2 cell line. Test compounds present at 10uM.

Compound | Inhibition (Plasmodium falciparum [1]) | Inhibition (Plasmodium falciparum [2]) | Inhibition (HepG2)
Nc1ccc2[nH]cc(C3CCN(CC4CCN(C(=O)/C=C/c5ccc(Cl)c(Cl)c5)CC4)CC3)c2n1 | 99% | 97% | 53%
CC(C)NCC(O)COc1ccc(Cc2ccc(OCC(O)CNC(C)C)cc2)cc1.Cl (stereo not given) | 100% | 18% | 0%
COc1cc(F)c2ncc(Cl)c([C@H](O)CN3CCC(NCc4cc5c(cn4)OCCO5)CC3)c2c1.Cl | 100% | 49% | 10%
CN1CCN(CCCN(Cc2csc(-c3ccc(CNCc4ccccc4)cc3)n2)C(=O)c2cc(F)cc(F)c2)CC1.O=C(O)C(F)(F)F | 97% | 53% | 60%
CCCc1cc(C(=O)N[C@@H](Cc2ccccc2)[C@H](O)CNC(C)C)c(F)c(N2CCCC2=O)c1 | 90% | 22% | 0%
O=C(CNC(=O)c1ccc(O)cc1)Nc1cccc(-c2cccc(-c3nc4cc(C(F)(F)F)ccc4[nH]3)c2)c1 | 96% | 28% | 63%
Clc1ccccc1C=NN=c1cc[nH]c2ccccc12 | 100% | 50% | 25%
CN(C)CCCNCc1ccc(-c2ccc(CNCCOc3ccccc3)cc2)cc1.O=C(O)C(F)(F)F | 100% | 53% | 27%
CC(C)NC(C)(C)CN(Cc1ccc(-c2ccc(C(F)(F)F)cc2)cc1)C(=O)Cn1c(CCc2cccc(F)c2F)nc(=O)c2ccccc21 | 94% | 68% | 44%
Cc1ccc(Cc2c(N)nc3nc(N)nc(N)c3c2C)cc1.Cl | 95% | 8% | 59%
COc1ccc(NC(=O)Nc2ccc(-c3ccc(-c4nc5ccccc5[nH]4)cc3)cc2)cc1 | 100% | 27% | 22%
CCCCCC(C)N/C(=N/c1ccccc1Br)Nc1ccc(C#N)cc1O (stereo not given) | 98% | 95% | 2%
Cc1ccc(C)c(NC(=O)Nc2ccc(C)c(-c3ccc(C(=O)Nc4ccncc4)cc3)c2)c1 | 98% | 59% | 46%
CN1C(=C2SC(=Nc3ccc4ncccc4c3)N(Cc3ccccc3)C2=O)Sc2ccc(Cl)cc21 | 99% | 75% | 4%
CC(C)OC(=O)c1cccnc1SCC(=O)Nc1ccc(C(F)(F)F)cc1Cl | 97% | 88% | 3%
CC(C)(C)N1CCC(N(Cc2ccc(-c3ccc(C(F)(F)F)cc3)cc2)C(=O)Cn2c(CCc3cccc(F)c3F)cc(=O)c3ccccc32)CC1.O=C(O)C(O)C(O)C(=O)O | 100% | 97% | 100%
Cc1c(CC(=O)N(C)C2CCN(CCCCCNC(=O)/C=C/c3ccc(Cl)c(Cl)c3)CC2)sc2ccc(Cl)cc12 | 95% | 9% | 93%
O=C(/C=C/c1ccc(Cl)c(Cl)c1)N1CCC(CCN2CCc3[nH]c4ccccc4c3C2)CC1.O=C(O)C(F)(F)F | 96% | 0% | 22%
Cc1cccc2nc(-c3cccc(-c4cccc(NC(=O)c5cn(C)c(=O)n5C)c4)c3)[nH]c12 | 99% | 80% | 5%
NC1CCCN(Cc2ccc(-c3cccc(-c4nc5ccccc5[nH]4)c3)cc2)C1.O=C(O)C(F)(F)F (stereo not given) | 95% | 26% | 26%
